SENP7 block – SENP7 protease inhibitors, primary screen, biochemical, luminescence, uHTS; Sentrin-specific protease 7 (Homo sapiens), Q9BQF6; AID 434973, 2010; recombinant SENP7, Z-RLRGG-aminoluciferin luminescence, 40 min; 1.5% of 330,000 active; inhibition, % at 5 µM;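 active = inhibition above about 50% at the single test dose, limit read from the data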;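 note: plate controls were DMSO with enzyme for no effect and no enzyme buffer wells for full effect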
HSP90 refold inh – HSP90 inhibitors, primary screen, cell lysate, luminescence | Heat shock protein HSP 90 (rabbit reticulocyte lysate; luciferase refolding) | AID 1789, 2009 | Rabbit reticulocyte lysate, luciferase refolding luminescence, 3 h | 0.91% of 290,000 active | inhibition, % at 5.6 µM;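 active = inhibition above the screen-wide mean plus 3 SD, computed separately per campaign, cut at about 16% in these data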;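 note: 0% = DMSO wells and 100% = 60 µM geldanamycin wells; inhibitors lower the luminescence because luciferase stays unfolded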
SENP8 block-1 – SENP8 protease inhibitors, primary screen, biochemical, luminescence | Sentrin-specific protease 8 (Homo sapiens), Q96LD8 | purified SENP8, Z-RLRGG-aminoluciferin cleavage | inhibition, % at 10 µM | 1.2% of 330,000 active; in the data active = inhibition above about 50%
Target sequence (Q96LD8 whole entry, looked up): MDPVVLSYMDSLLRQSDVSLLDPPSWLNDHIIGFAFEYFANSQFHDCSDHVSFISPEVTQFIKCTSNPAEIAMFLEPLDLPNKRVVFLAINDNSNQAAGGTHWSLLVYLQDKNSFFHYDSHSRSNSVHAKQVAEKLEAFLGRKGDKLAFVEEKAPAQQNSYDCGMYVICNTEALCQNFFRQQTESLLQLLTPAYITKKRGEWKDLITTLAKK
SENP6 inh – SENP6 protease inhibitors, primary screen, biochemical, luminescence, uHTS | Sentrin-specific protease 6 (Homo sapiens), Q9GZR1 | Recombinant SENP6 catalytic domain, aminoluciferin luminescence | inhibition, % at 10 µM | 1.8% of 330,000 active | AID 2599, 2010;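 active = inhibition above about 50% at the single tested dose, limit read from the data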;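 note: plate controls were DMSO wells with enzyme for no effect and DMSO wells lacking enzyme for full effect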
SENP8 block-2 – human SENP8 protease inhibitors, primary screen, biochemical, fluorescence, Nedd8 protein substrate, uHTS | Sentrin-specific protease 8 (Homo sapiens), Q96LD8 | recombinant SENP8 | inhibition, % at 20 µM | 0.64% of 360,000 active | AID 602440, 2012; in the data active = inhibition mostly above about 40%, no sharp cut-off; inactive = mostly below about 27%
LGR2 inh – inhibitors of bursicon-induced LGR2 CRE-luciferase signal, primary screen, cell-based, HEK293, CRE-luciferase reporter, bursicon stimulation. 0.35% of 380,000 active. bursicon-stimulated, 4 h. inhibition, % at 9.99 µM. AID 720647, 2013. Drosophila bursicon receptor LGR2 (rickets);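 active = drop in luminescence signal, shown as inhibition above about 50% in the replicate tests, limit read from the data, passing the limit was not always enough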;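 note: agonist challenge used bursicon conditioned medium at about half maximal strength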
SENP8 confirm – SENP8 protease inhibitors, retest, confirmation, biochemical, luminescence, single concentration. shares compounds with SENP7 block. Recombinant SENP8, Z-RLRGG-aminoluciferin luminescence, 60 min. inhibition, % at 12.5 µM. 40% of 6,200 active. AID 488912, 2010;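 active = mean inhibition across replicates above about 50%, limit read from the data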
SENP6 conf – SENP6 protease inhibitors, confirmation, biochemical, luminescence, single concentration. shares compounds with SENP7 block. recombinant SENP6, Z-RLRGG-aminoluciferin luminescence. 58% of 6,200 active. AID 488915, 2010. inhibition, % at 12.5 µM
SENP7 conf – SENP7 protease inhibitors, retest, confirmation, biochemical, luminescence, single concentration. shares compounds with SENP7 block. recombinant SENP7, Z-RLRGG-aminoluciferin luminescence, 40 min. inhibition, % at 12.5 µM. 69% of 6,200 active. AID 488917, 2010
Casp3 SENP sel – caspase-3 protease inhibitors, confirmation, selectivity assay for SENP inhibitor project, biochemical, single concentration. purified caspase-3, Z-DEVD-aminoluciferin luminescence, 60 min. AID 488918, 2010. 60% of 6,200 active. inhibition, % at 12.5 µM. shares compounds with SENP7 block;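 active = mean inhibition above about 50%, limit read from the data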;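 note: plate controls were enzyme with DMSO for no effect and wells without caspase-3 for full effect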
Target sequence (P42574 28-227 limits assumed): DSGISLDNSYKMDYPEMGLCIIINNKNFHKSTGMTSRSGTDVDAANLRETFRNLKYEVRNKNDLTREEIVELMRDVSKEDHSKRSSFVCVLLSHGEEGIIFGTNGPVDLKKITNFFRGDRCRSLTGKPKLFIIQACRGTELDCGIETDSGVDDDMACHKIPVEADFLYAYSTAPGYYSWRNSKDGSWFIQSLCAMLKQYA
SENP luc ctr – counter-screen for SENP inhibitors: luminescence interference; AID 488919; 39% of 6,200 active; Pre-incubated SENP8/Z-RLRGG-aminoluciferin, luciferase luminescence interference; shares compounds with SENP7 block; inhibition, % at 12.5 µM;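 active = mean inhibition above about 50% when retested at one dose, limit read from the data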;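 note: plate controls were DMSO wells with completed reaction for no effect and substrate without enzyme for full effect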
Numbers without * were called inactive; . = not tested or not shown. Compounds with a hit are over-represented: about 2.3% of the library has one in this group of screens.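 Rule for the calls, unless noted: active = mean inhibition above about 50% in the one-dose retest (limit read from the data); inactive = the rest.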

SMILES	SENP7 block	HSP90 refold inh	SENP8 block-1	SENP6 inh	SENP8 block-2	LGR2 inh	SENP8 confirm	SENP6 conf	SENP7 conf	Casp3 SENP sel	SENP luc ctr
Cn1ccs/c1=N\C(=O)Nc1cccc(Cl)c1	73*	-2	52*	70*	7	.	17	17	67*	45	51*
NC(=O)c1cccnc1Sc1ccc(Cl)cc1	-2	1	5	-9	6	-4	.	.	.	.	.
Fc1ccc(C2=Nc3cccc4cccc(c34)N2)cc1	-8	0	-10	-4	11	14	.	.	.	.	.
Cc1cccc(-n2ncc3c(N4CCC(C)CC4)ncnc32)c1	38	-1	54*	61*	5	27	60*	59*	83*	47	37
CC(C)=CC(=O)Nc1ccc(Br)cc1	54*	1	16	47	-4	-69	49	48	83*	61*	60*
CCc1nnc(NS(=O)(=O)c2ccc(NS(=O)(=O)c3ccccc3[N+](=O)[O-])cc2)s1	-8	0	-11	-21	25	5	.	.	.	.	.
O=C(c1ccccc1)N1CCSC1=S	5	-2	0	-8	8	.	.	.	.	.	.
Cc1ccc2nc(-c3ccccn3)oc2c1	81*	13	63*	83*	-417	.	9	71*	95*	89*	44
COc1ccccc1C1(O)CC2CCC(C1)N2S(=O)(=O)c1ccc(C(C)=O)cc1 (stereo not drawn)	59*	-1	-7	-12	19	.	4	3	10	6	0
C[C@H]1CN([C@@H](C)CO)S(=O)(=O)c2ccc(-c3ccccc3)cc2O[C@H]1CN(C)C	.	.	.	.	.	-8	.	.	.	.	.
COc1ccc(/C(N)=N/OC(=O)c2cccs2)cc1OC	-3	-3	-1	-8	2	-75	.	.	.	.	.
COc1ccc(O)c(/C=N/N2CCCCC2)c1	83*	0	77*	80*	26	-70	78*	80*	96*	88*	69*
Cn1c(C(=O)NN)cc2cc(Oc3ccccc3)ccc21	2	3	-4	-34	-148	.	.	.	.	.	.
N#C/C(=N/Nc1ccc(S(=O)(=O)N2CCOCC2)cc1)C(N)=O	0	3	0	1	22	5	.	.	.	.	.
COc1ccc(NC(=O)N[C@@H]2CC[C@H](CC(=O)NC3CCC3)O[C@@H]2CO)cc1	.	.	.	.	.	-5	.	.	.	.	.
COc1ccc(NC(=O)N(C)C[C@@H]2Oc3ccc(NS(=O)(=O)c4ccc(F)cc4)cc3C(=O)N([C@@H](C)CO)C[C@@H]2C)cc1	.	.	.	.	.	1	.	.	.	.	.
COc1cccc(-n2cc(-c3ccc(F)cc3)[nH]c2=S)c1	77*	5	10	67*	12	-31	22	20	7	3	5
Cc1ccccc1NC(=O)Nc1ccc2c(c1)CCC2	84*	0	25	70*	5	-86	10	13	17	26	6

High-throughput results (PubChem)
